This note sets out measurements from PubChem BioAssay (NCATS).

Inconclusive results are not listed. A number with no mark means an inactive call. Active and inactive are the calls of the source. Calls come from the whole dose curve; as a rule, active = well fitted curve in the direction sought with a large enough effect; inconclusive = small, poorly fitted or top-dose-only effect, or another doubt; inactive = no such curve, though single readings can be large; an effect the other way counts as inactive or inconclusive.

The target of test [1] is Cellular tumor antigen p53 (Homo sapiens) (UniProt P04637). The experiment in a line: Primary qHTS for small molecule compounds that upregulate eGFP-tagged delta133p53alpha (in N-terminal) cells. (AID 2060322).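 Note: 0% = DMSO vehicle and 100% = reference activator; nearly all actives have a fitted effect of over 75% in size.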 The conditions noted are these: NCI-H358 eGFP-delta133p53alpha fluorescence, 24 h; activation: active compounds read high. A digest of the protocol: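 NCI-H358 cells pre-induced 24 h with 10 ng/ml doxycycline to express N-terminal eGFP-delta133p53alpha, then dosed 24 h at 37C without doxycycline; fixed, Hoechst-stained, GFP intensity by laser scanning cytometry, normalized to DMSO (0%) and 57.5 uM 5-azacytidine (100%).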
Cellular tumor antigen p53 (Homo sapiens), sequence (P04637 whole entry, looked up): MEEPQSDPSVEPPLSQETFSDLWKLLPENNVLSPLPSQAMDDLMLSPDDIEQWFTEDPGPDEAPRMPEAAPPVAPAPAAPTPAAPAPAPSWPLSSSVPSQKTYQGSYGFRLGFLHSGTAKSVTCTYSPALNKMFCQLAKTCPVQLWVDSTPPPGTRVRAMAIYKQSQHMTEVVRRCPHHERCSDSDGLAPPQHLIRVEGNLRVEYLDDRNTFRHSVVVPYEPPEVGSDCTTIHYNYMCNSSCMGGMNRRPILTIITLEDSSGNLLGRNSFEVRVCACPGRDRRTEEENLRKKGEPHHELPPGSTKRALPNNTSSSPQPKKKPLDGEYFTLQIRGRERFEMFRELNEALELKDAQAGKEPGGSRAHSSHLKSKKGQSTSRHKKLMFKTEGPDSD
In general terms: qHTS replaces the single test concentration by a dilution series.

Test [2] concerns the target Aldehyde dehydrogenase, mitochondrial (Homo sapiens) (UniProt P05091). The test can be described thus: qHTS for Inhibitors of the Aldehyde Dehydrogenase Family (ALDH2) Primary screen (AID 2061308).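 Note: plate controls were vehicle for no effect and reference inhibitor for full effect; nearly all actives have a fitted effect of over 55% in size.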 The settings on record: ALDH2 enzyme inhibition qHTS, 1536-well; series mostly up to 56 µM.
For test [3], the target named is Retinaldehyde dehydrogenase 3 (Homo sapiens) (UniProt P47895). The test can be described thus: qHTS for Inhibitors of the Aldehyde Dehydrogenase Family (ALDH1A3) Confirmatory screens (AID 2061311). Note: potency is the fitted concentration of half-maximal effect; nearly all actives have a fitted effect of over 60% in size. The conditions noted are these: ALDH inhibition qHTS; series mostly up to 46 µM.
In test [4] the target is Retinal dehydrogenase 2 (Homo sapiens) (UniProt O94788). The test can be described thus: qHTS for Inhibitors of the Aldehyde Dehydrogenase Family (ALDH1A2) Confirmation screens (AID 2061314). Note: potency is the fitted concentration of half-maximal effect; nearly all actives have a fitted effect of over 65% in size. The conditions noted are these: ALDH1A2 enzyme inhibition qHTS confirmation; series mostly up to 45.9 µM.
Test [5] concerns the target Aldehyde dehydrogenase 1A1 (Homo sapiens) (UniProt P00352). The test can be described thus: qHTS for Inhibitors of the Aldehyde Dehydrogenase Family (ALDH1A1) Confirmatory screens (AID 2061316). Note: potency is the fitted concentration of half-maximal effect; nearly all actives have a fitted effect of over 65% in size. The conditions noted are these: ALDH inhibition qHTS; series mostly up to 47.3 µM.

As to `C[C@@H]1O[C@@H](O[C@H]2[C@H](O[C@H]3CC[C@@]4(C)C(CC[C@]5(C)C4CC=C4[C@@H]6CC(C)(C)CC[C@]6(C(=O)O[C@@H]6OC[C@H](O)[C@H](O)[C@H]6O[C@@H]6O[C@@H](C)[C@H](O[C@@H]7O[C@H](CO)[C@@H](O)[C@H](O)[C@H]7O)[C@H](O)[C@H]6O)[C@H](O)C[C@]45C)C3(C)C)O[C@H](CO)[C@@H](O[C@@H]3OC[C@@H](O)[C@H](O)[C@H]3O)[C@@H]2O)[C@H](O)[C@H](O)[C@H]1O` (stereo partly drawn), the activation in test [1] was -2.29%. Also, the activity change, negative = inhibition in test [2] is -18.4% [at 11.2 µM].
`CC(NCc1ccc(OCc2cccc(F)c2)cc1)C(N)=O` (stereo not drawn): the activation in test [1] is -7.16%. Besides, the Potency result in test [2] was “inactive”.
For the compound `COc1cc(O)cc(O[C@@H]2O[C@H](CO)[C@@H](O[C@@H]3OC[C@](O)(CO)[C@H]3O)[C@H](O)[C@H]2O)c1OC`, the activation in test [1] is -14.5%. The Potency entry in test [2] was “inactive”.
With `COc1cc(C2OCC3C(c4ccc(OC5OC(CO)C(O)C(O)C5O)c(OC)c4)OCC23)ccc1O` (stereo not drawn), the activation in test [1] was -24.4%. Also, in test [2], the Potency result was “inactive”.
The like results for `Fc1ccc2nc(CCC#Cc3ccccn3)cn2c1` were, in that order, 2.68% and “inactive”.
On the same counts, the results for `COc1cccc2cc3c(c(O[C@@H]4O[C@H](CO[C@@H]5O[C@H](CO)[C@@H](O)[C@H](O)[C@H]5O)[C@@H](O)[C@H](O)[C@H]4O)c12)C(C)OC3=O` (stereo partly drawn) are 3.57% and “inactive”.
The like results for `CC1CCC2(O1)C(C)(C)CC(O[C@@H]1O[C@H](CO[C@@H]3OC[C@](O)(CO)[C@H]3O)[C@@H](O)[C@H](O)[C@H]1O)CC2(C)O` (stereo partly drawn) were, in that order, 1.79% and “inactive”.
As for `CC1(C)OC(=O)CC(O)C2(C)C1CC(=O)C1(C)C2C(O)CC2(C)C(c3ccoc3)OC(=O)C3OC321` (stereo not drawn), the activation in test [1] is -23.7%. Besides, in test [2], the Potency result was “inactive”.
For the compound `CC1(C(=O)O)CC[C@]2(C(=O)OC3OC(CO)C(O)C(O)C3O)CC[C@]3(C)C(=CCC4[C@@]5(C)CC[C@H](OC6OCC(O)C(O)C6OC6OC(CO)C(O)C(O)C6O)C(C)(C)C5CC[C@]43C)C2C1` (stereo partly drawn), the activation in test [1] was -5.34%. In addition, the Potency entry in test [2] was “inactive”.
For the compound `COc1cc(/C=N\NC(=O)c2ccc3c(c2)OCO3)ccc1OCc1ccccc1`, in test [1], the activation is 2.39%. For the same compound, the Potency entry in test [2] is “inactive”.
As to `COc1cc2nc(N3CCN(C)CC3)nc(NC3CCN(Cc4ccccc4)CC3)c2cc1OC`, in test [1], the activation is 2.33%. The Potency result in test [2] is “inactive”.
With `CC1(C)CCC[C@@]2(C)[C@H]1[C@H](O)C=C1COC(=O)[C@@]12O`, the activation in test [1] was -4.58%. For the same compound, the Potency entry in test [2] was “inactive”.
In the case of `COc1cc(C2Oc3c(OC)cc(CCCO)cc3C2CO)ccc1O` (stereo not drawn), the activation in test [1] is -18.8%. For the same compound, the Potency result in test [2] was “inactive”.
On the same counts, the results for `NC(=O)c1ccc(OCC2NC(=O)C3CCCN3C2=O)cc1` (stereo not drawn) are -12.2% and “inactive”.
On the same counts, the results for `C[C@@H]1O[C@@H](O[C@H]2[C@@H]3C=CO[C@@H](O[C@@H]4O[C@H](CO)[C@@H](O)[C@H](O)[C@H]4O)[C@@H]3[C@@]3(CO)O[C@@H]23)[C@H](OC(=O)/C=C/c2ccc(O)c(O)c2)[C@H](O)[C@H]1O` are -5.34% and “inactive”.
Turning to `COC(=O)C1=COC(O[C@@H]2O[C@H](CO)[C@@H](O)[C@H](O)[C@H]2O)/C(=C\COC(=O)c2ccc(OC3OC(CO)C(O)C(O)C3O)c(OC)c2)C1CC(=O)OCCc1ccc(O)cc1` (stereo partly drawn), the activation in test [1] was -11.5%. For the same compound, the Potency result in test [2] is “inactive”.
`COc1cc(OC)c(NC(=O)c2ccc(Cc3cc4c(cc3C)C(C)(C)CCC4(C)C)o2)c(OC)c1`: in test [1], the activation was 10.5%. Also, the Potency entry in test [2] was “inactive”. Further, the Potency in test [3] is 4 µM (active); in test [4], 5.65 µM (active); in test [5] it was 5.04 µM (active).
On the same counts, the results for `CC[C@H](NC(=O)c1c(O)c(-c2ccccc2)nc2ccccc12)c1ccccc1` are 2.86%, “inactive”, 3.57 µM (active), 1.27 µM (active) and 3.18 µM (active).
On to `CC1=C(CCC(C)O[C@@H]2O[C@H](CO)[C@@H](O)[C@H](O)[C@H]2O)C(C)(C)CCC1=O` (stereo partly drawn), for which the activation in test [1] was -16.8%. Further, the Potency result in test [2] is “inactive”.
The like results for `C=C1CC[C@@H]2[C@](C)(CO)[C@H](O)CC[C@@]2(C)[C@@H]1/C=C/C1=CCOC1=O` were, in that order, -12.2% and “inactive”.
As for `CC1=CC(=O)CC(C)(C)C1(O)CCC(C)O` (stereo not drawn), the activation in test [1] was 0.893%. The Potency result in test [2] is “inactive”.
Regarding `COc1cc(C(=O)OC[C@H]2O[C@@H](Oc3ccccc3/C=C/C(=O)O)[C@H](O)[C@@H](O)[C@@H]2O)cc(OC)c1OC`, the activation in test [1] is 1.53%. In test [2], the Potency entry was “inactive”. Also, the Potency in test [3] was 9.79 µM (active).
Consider `CC1=C2C[C@H]3OC(=O)[C@H](O)[C@@]4(O)[C@@H](C)[C@@H](O)[C@H](O)C([C@@]2(C)[C@H](O)[C@@H](O)C1)[C@@]34C` (stereo partly drawn), for which the activation in test [1] is -11.5%. The Potency entry in test [2] is “inactive”.
